# Test results reported in PubChem BioAssay AID540333 (Southern Research Specialized Biocontainment Screening …, 2011).
# The whole screen tested about 10,000 compounds, of which about 320 (3.2%) were called active. Rule as the data show it: active = CPE inhibition mostly above about 9.1% (no sharp cut-off); inactive = mostly below about 7.2%. The sample as a whole holds a higher share of actives than the screen did.
# Assay: antivirals protecting cells from dengue CPE – CPE readout, HTS (AID 540333)
# Settings: Dengue virus CPE inhibition in host cells, at 20 µM; active compounds read high
row,Structure (SMILES),CPE inhibition
1,O=C(Nc1ccc(Cl)c([N+](=O)[O-])c1)c1ccncc1,0.365% (inactive)
2,COc1ccc(S(=O)(=O)N2CCOCC2)cc1NC(=O)c1cc2c(s1)CCCC2,0.62% (inactive)
3,CCCCn1c(=N)n(CCOc2ccc(C)cc2)c2ccccc21,inactive
4,Cc1ccc(NP(=O)(c2ccc(N(C)C)cc2NC(=O)c2cccs2)N2CCOCC2)cc1Cl (stereo unspecified),28.7% (active)
5,O=C(Cc1c[nH]c2ccccc12)NNC(=O)c1ccccc1,0.335% (inactive)
6,COc1cccc(NC(=S)N2CCc3cc(OC)c(OC)cc3C2COc2ccc3c(C)cc(=O)oc3c2)c1 (stereo unspecified),0.46% (inactive)
7,C=CCOC(=O)C1=C[C@@H](c2coc3ccccc3c2=O)C[C@@H](OCCCCO)O1,inactive
8,Cn1c2ccccc2c(=O)c2c(=O)n(-c3ccccc3)c(C3CCCCC3)nc21,9.13% (active)
9,Cc1ccc(NC(=O)C(OC(=O)c2cc(C)oc2C)c2ccccc2)cc1 (stereo unspecified),18.4% (active)
10,Cc1ccc(S(=O)(=O)c2cc(OC(=O)c3ccco3)ccc2OC(=O)c2ccco2)cc1,0.235% (inactive)
11,Cc1ccc(NC(=O)C(c2ccc(Cl)cc2Cl)N2CCCC2)cc1 (stereo unspecified),11.5% (active)
12,COC(=O)c1ccccc1NC(=S)N(Cc1ccc2c(c1)OCO2)Cc1cc2ccc(C)cc2[nH]c1=O,33% (active)
13,C/C(=N\Nc1ccc(Cl)c(Cl)c1)c1ccc(-n2ccnc2)cc1,inactive
14,COc1cc(/C=N/NS(=O)(=O)c2ccccc2)ccc1OS(=O)(=O)c1ccc(C)cc1,0.62% (inactive)
15,CCC(OCC(O)CN1CCN(CCN2C(=O)c3cccc4cccc(c34)C2=O)CC1)c1ccccc1 (stereo unspecified),inactive
16,S=C(Nc1ccc(Oc2ccccc2)cc1)NC1CCCC1,0.255% (inactive)
17,CCN(CC)c1ccc(/C=N/NC(=O)c2ccco2)cc1,1.16% (inactive)
18,COc1cc(/C=C2/C(=O)NN(c3cccc(F)c3)C2=O)ccc1OC(=O)c1ccco1,3.78% (inactive)
19,Cc1ccccc1N1CCN(C(=S)c2ccc([N+](=O)[O-])cc2)CC1,inactive
20,COC(=O)[C@@]12CCCCN1[C@H](c1ccc(-c3ccc(Cl)c(Cl)c3)cc1)[C@H]1C(=O)N(C)C(=O)[C@H]12,26.6% (active)
21,CCCOC(=O)c1ccc(NC(=O)C(CC)CC)cc1,inactive
22,CCn1cc(/C=C/C(=O)Nc2ccn(Cc3c(F)c(F)cc(F)c3F)n2)cn1,inactive
23,Cc1ccc(NS(=O)(=O)c2ccc(OCC(=O)NCc3ccncc3)cc2)cc1,0.315% (inactive)

row,Structure (SMILES),CPE inhibition
1,COC(=O)C1(CC2CC(c3ccncc3)=NO2)CCN(C(=O)OC(C)(C)C)CC1 (stereo unspecified),inactive
2,O=[N+]([O-])c1ccc(CSc2nnc(Cc3ccccc3)n2-c2ccc(F)cc2)cc1,3.26% (inactive)
3,CCC(=O)NC(=S)Nc1ccc(NC(=O)COc2ccccc2)cc1,inactive
4,COc1ccc(C(=O)NCC(=O)NCC(c2ccco2)N(C)C)cc1OC (stereo unspecified),inactive
5,CCOC(=O)/C=C(/C)N1N=C(c2ccc(OC)cc2)CC1c1cccc([N+](=O)[O-])c1 (stereo unspecified),0.895% (inactive)
6,O=[N+]([O-])c1ccc(N2CCOCC2)cc1SCc1ccco1,0.08% (inactive)
7,CCCCn1c(-c2ccco2)n[nH]c1=S,1.02% (inactive)
8,CCN(CC)S(=O)(=O)c1ccc(C)c(NC(=S)NNC(=O)C2CC2)c1,0.73% (inactive)
9,O=C(Nc1nnc(C2CC2)s1)c1cc([N+](=O)[O-])ccc1N1CCCCC1,inactive
10,O=C(COC(=O)C12CC3CC(CC(C3)C1)C2)Nc1ccc([N+](=O)[O-])cc1Br,inactive
11,CCOc1cc(/C=C(\C#N)C(N)=O)ccc1OS(=O)(=O)c1ccccc1,0.64% (inactive)
12,O=C(CSc1nc2ccc(Cl)cc2[nH]1)N1CCN(C(=O)c2ccco2)CC1,0.04% (inactive)
13,CCOc1ccc(/C=N/OCC(=O)NC(c2ccccc2)c2ccccc2)cc1,13.1% (active)
14,Cc1nc2sc(C(c3ccc(F)cc3)N3CCN(C(=O)c4ccco4)CC3)c(O)n2n1 (stereo unspecified),0.39% (inactive)
15,Cc1cc(O)c(C2=Nc3ccccc3SC(c3ccc(Cl)cc3)C2)c(=O)o1 (stereo unspecified),5.1% (inactive)
16,Cn1cc([N+](=O)[O-])c(C(=O)Nc2ccn(C34CC5CC(CC(C5)C3)C4)n2)n1,9.72% (active)
17,CCO[C@@H]1OC(C(=O)O)=C[C@H](c2cn(C(C)=O)c3ccccc23)[C@H]1CCCO,inactive
18,CCOc1cc2c3c(c1)C1(C(=O)N3C(C)(C)CC2C)C(C#N)=C(N)N2C(=C1C#N)Nc1ccccc12 (stereo unspecified),2.12% (inactive)
19,Cc1cccc(CSC(Nc2ccc(F)cc2)=C(C#N)C#N)c1,0.46% (inactive)
20,CC(CCc1ccccc1)NC(=O)Cc1ccccc1 (stereo unspecified),inactive
21,CC(=O)Nc1ccc(Nc2nc(C)c([N+](=O)[O-])c(Nc3ccc(NC(C)=O)cc3)n2)cc1,inactive
22,Cc1ccc(-c2csc3nc(SCC(=O)N(C)C)n(Cc4ccccc4)c(=O)c23)cc1,21.1% (active)
23,CCCNC(=O)Cn1nc([N+](=O)[O-])c([N+](=O)[O-])c1C,inactive
